Values joined by “and” are separate entries in the source; they are usually repeats but may differ in a detail not shown here. Equal values may be shown once. ± gives the standard deviation of the averaged measurements.
Experiments:
DLD1 [1] = assay: cell viability (CellTiter-Glo) relative to plate median (fraction of plate median); higher = more viable cells; conditions: 5 µM; treatment time 24 h; reporter: 7TFP
Summary of the method: (§1)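 Normalisation used webcellHTS2 in additive mode without log transformation, scaling each well's luminescence to the plate median. The luminescence was firefly luciferase or CellTiterGlo, read on a Tecan F500 from parallel plates of colorectal cancer cells stably transduced with lentiviral TCF/Wnt firefly luciferase reporters. Those cells had been given library compounds at a final 5 µM for 24 h, and two independent replicates were averaged.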

HCT116 = assay: as above; conditions: 5 µM; treatment time 24 h; reporter: TCF4/Wnt
Summary of the method: as §1

SW480 [2] = assay: as above; conditions: 5 µM; treatment time 24 h; reporter: 7TFP
Summary of the method: as §1

DLD1 [3] = assay: TCF/Wnt firefly luciferase reporter signal relative to plate median (fraction of plate median); higher = higher Wnt reporter signal; conditions: 5 µM; treatment time 24 h; reporter: 7TFP
Summary of the method: as §1

SW480 [4] = assay: as above; conditions: 5 µM; treatment time 24 h; reporter: 7TFP
Summary of the method: as §1

Row | SMILES | cell viability (DLD1 [1]) | cell viability (HCT116) | cell viability (SW480 [2]) | TCF/Wnt firefly luciferase reporter signal (DLD1 [3]) | TCF/Wnt firefly luciferase reporter signal (SW480 [4])
1 | O=c1oc2ccccc2cc1O | 0.992 ± 0.04 | 0.955 ± 0.013 | 1.03 ± 0.021 | 0.765 ± 0.016 | 0.911 ± 0.14
2 | COc1c2occc2cc2ccc(=O)oc12 | 1.04 ± 0.05 | 1.02 ± 0.089 | 1.05 ± 0.014 | 1.09 ± 0.21 | 1.1 ± 0.057
3 | S=c1[nH]cnc2nc[nH]c12 | 0.733 ± 0.044 | 0.989 ± 0.1 | 0.932 ± 0.012 | 1.22 | 1.03 ± 0.021
4 | COC1=C[C@@H](C)[C@@H]2C[C@H]3OC(=O)C[C@H]4C(C)=C(OC)C(=O)[C@H]([C@@]2(C)C1=O)[C@@]34C | 0.975 ± 0.064 | 0.972 ± 0.054 | 0.979 ± 0.044 | 1.025 ± 0.0071 | 1
5 | CC(=O)OC(C)(C)[C@@H]1Cc2cc3ccc(=O)oc3cc2O1 | 1.06 ± 0.014 | 1.1 ± 0.014 | 1.03 ± 0.062 | 0.896 ± 0.039 | 0.944 ± 0.077
6 | CN1C(C(=O)Nc2ccccn2)=C(O)c2sccc2S1(=O)=O | 0.932 ± 0.03 | 0.893 ± 0.011 | 0.9585 ± 0.00071 | 0.978 ± 0.073 | 1.09 ± 0.014
7 | CC(COc1ccccc1)NC(C)C(O)c1ccc(O)cc1 (stereo not given) | 1.03 ± 0.096 | 0.966 ± 0.091 | 0.916 ± 0.017 | 1.18 ± 0.05 | 1.01 ± 0.076
8 | C[C@]12CCC[C@H](O1)c1c(cc3c(c1O)C(=O)c1c(O)cc(O)cc1C3=O)O2 [Averufin (Isoform A, Compound ID 7507)] | 1.01 ± 0.12 | 1.05 ± 0.14 | 1.04 ± 0.088 | 0.896 ± 0.16 | 0.972 ± 0.083
9 | C[C@@H]1Cc2cc(O)cc(O)c2C(=O)O[C@H](C)CC(=O)O[C@H](CO)CC(=O)O[C@H](C)Cc2cc(O)cc(O)c2C(=O)O[C@H](C)CC(=O)O1 | 1.04 ± 0.11 | 1.14 ± 0.035 | 1.01 ± 0.062 | 0.938 ± 0.028 | 1.05 ± 0.05
10 | C[C@](N)(Cc1ccc(O)cc1)C(=O)O [alpha-METHYL-L-TYROSINE] | 1.08 ± 0.11 | 1.07 ± 0.078 | 0.944 ± 0.016 | 0.896 ± 0.02 | 0.974 ± 0.11
11 | O=c1c(-c2ccc(O)cc2)coc2cc(O)cc(O)c12 | 1.09 ± 0.021 | 1.03 ± 0.05 | 1.06 ± 0.021 | 1.065 ± 0.0071 | 1.12
12 | CN1CCC(=C2c3ccccc3CCc3sccc32)CC1 | 1.07 ± 0.014 | 1.14 ± 0.17 | 1.1 ± 0.064 | 1.05 ± 0.11 | 0.934 ± 0.061
13 | CC(=O)OC1CC[C@@]2(C)C(CC[C@H]3[C@@H]4CC=C(C(C)=O)[C@@]4(C)C(=O)C[C@@H]32)C1 (stereo not given in full) | 1 ± 0.012 | 1.05 ± 0.081 | 1.04 ± 0.072 | 1.08 ± 0.014 | 1.06 ± 0.05
14 | CN(C)CCCO[C@@H]1[C@H]2OC(C)(C)O[C@H]2O[C@@H]1[C@H](O)CO | 1.04 ± 0.06 | 0.9935 ± 0.0064 | 0.96 ± 0.038 | 0.998 ± 0.14 | 0.972 ± 0.029
15 | C/C=C/C/C=C/CCC(=O)[C@H]1O[C@H]1C(N)=O [Cerulenin] | 0.927 ± 0.092 | 0.951 ± 0.069 | 0.946 ± 0.018 | 1.01 ± 0.11 | 0.993 ± 0.025
16 | C=C1C2CCC3(C)C(c4ccoc4)OC(=O)CC13OC1CC(OC(C)=O)C(C)(C)C(CC(=O)OC)C12C (stereo not drawn) [3beta-ACETOXYDEOXYANGOLENSIC ACID, METHYL ESTER] | 0.908 ± 0.14 | 0.946 ± 0.033 | 0.995 ± 0.05 | 0.966 ± 0.13 | 0.8955 ± 0.0021

Row | SMILES | cell viability (DLD1 [1]) | cell viability (HCT116) | cell viability (SW480 [2]) | TCF/Wnt firefly luciferase reporter signal (DLD1 [3]) | TCF/Wnt firefly luciferase reporter signal (SW480 [4])
17 | C[C@H](CCC(=O)O)[C@H]1CC[C@H]2[C@@H]3C(=O)C[C@@H]4CC(=O)CC[C@]4(C)[C@H]3CC(=O)[C@]12C | 0.956 and 0.954 | 0.911 and 0.941 | 0.912 and 0.967 | 0.894 and 1.06 | 1.05 and 1.15
18 | COc1ccc2c(c1)O[C@@H]1COc3cc(OC)c(OC)cc3[C@@H]1C2=O | 1.02 ± 0.067 | 0.841 ± 0.074 | 0.908 ± 0.037 | 0.979 ± 0.087 | 0.777 ± 0.046
19 | CC(=O)NCC(=O)c1c[nH]c2ccccc12 [N-Acetyl-beta-oxotryptamin] | 1.02 ± 0.048 | 0.983 ± 0.095 | 0.982 ± 0.013 | 1.11 ± 0.085 | 0.932 ± 0.052
20 | CC1=C(/C=C/C(C)=C/C=C/C(C)=C\C(=O)O)C(C)(C)CCC1 | 1.02 ± 0.05 | 0.949 ± 0.1 | 0.967 ± 0.012 | 0.827 ± 0.097 | 0.872 ± 0.044
21 | O=C(C=Cc1ccc(O)cc1)c1ccccc1O | 0.926 ± 0.089 | 0.881 ± 0.03 | 1.02 ± 0.028 | 1.06 ± 0.035 | 1.07 ± 0.092
22 | CC(C)c1c(O)ccc2c1CC[C@H]1[C@@](C)(CO)CCC[C@]21C | 1.07 ± 0.057 | 1.03 ± 0.15 | 1.1 ± 0.085 | 1.06 ± 0.19 | 1.04 ± 0.021
23 | O=C(O)c1ccc2c(c1)OCO2 | 0.927 ± 0.12 | 1.09 ± 0.078 | 0.948 ± 0.033 | 0.927 ± 0.022 | 0.866 ± 0.12
24 | CCn1cc(C(=O)O)c(=O)c2cc(F)c(N3CCNCC3)cc21 | 0.944 ± 0.061 | 0.98 ± 0.18 | 0.926 ± 0.0014 | 1.19 ± 0.042 | 1.07 ± 0.071
25 | CC(=O)NCCCS(=O)(=O)O | 1.03 ± 0.091 | 1.03 ± 0.028 | 1.025 ± 0.0071 | 1.12 ± 0.11 | 1.06 ± 0.071
26 | CO/N=C(\C(=O)N[C@@H]1C(=O)N2C(C(=O)O)=C(COC(C)=O)CS[C@H]12)c1csc(N)n1 | 1.03 ± 0.035 | 1.07 | 0.969 ± 0.031 | 1.01 ± 0.11 | 0.856 ± 0.074
27 | CC(C)C1=CC2=CC[C@@H]3[C@](C)(CCC[C@@]3(C)C(=O)O)[C@H]2CC1 | 0.967 ± 0.09 | 0.97 ± 0.013 | 0.897 ± 0.012 | 1.1 ± 0.11 | 0.912 ± 0.09
28 | NC[C@@H]1O[C@@H](O[C@H]2[C@H](O)[C@@H](O[C@H]3O[C@H](CO)[C@@H](O)[C@H](N)[C@H]3O)[C@H](N)C[C@@H]2N)[C@@H](O)[C@H](O)[C@H]1O | 0.986 ± 0.091 | 1.04 ± 0.014 | 0.94 ± 0.0042 | 1.02 ± 0.035 | 0.988 ± 0.031
29 | COc1ccc2c(c1)CC[C@@H]1[C@@H]2CC[C@]2(C)[C@@H](O)CC[C@@H]12 | 0.928 ± 0.093 | 0.953 ± 0.15 | 1 ± 0.064 | 0.885 ± 0.18 | 0.969 ± 0.16
30 | C/C1=C\CC(C)(C)/C=C/CC2(C)OC2CC1 (stereo not given) | 1.04 ± 0.035 | 0.96 ± 0.099 | 1.03 ± 0.035 | 1.09 ± 0.12 | 0.8895 ± 0.00071
31 | NC(=O)c1ncn([C@@H]2O[C@H](CO)[C@@H](O)[C@H]2O)c1N | 0.989 ± 0.03 | 0.947 ± 0.055 | 0.949 ± 0.04 | 1 ± 0.012 | 0.927 ± 0.044
32 | CO/N=C(\C(=O)N[C@@H]1C(=O)N2C(C(=O)O)=C(COC(N)=O)CS[C@H]12)c1ccco1 | 0.915 ± 0.088 | 0.949 ± 0.023 | 0.938 ± 0.027 | 0.976 ± 0.1 | 1.13 ± 0.028

Reference: the supplement of paper PMC6522484
